# Test results published in PubChem BioAssay (NCATS).
# Records with an inconclusive call do not appear. Active and inactive are the calls of the source. Unless noted, calls follow the shape of the dose curve; as a rule, active = well fitted curve in the direction sought with a large enough effect; inconclusive = small, poorly fitted or top-dose-only effect, or another doubt; inactive = no such curve, though single readings can be large; an effect the other way counts as inactive or inconclusive.
# How the values were obtained:
# [1] = molecular target: Glucocorticoid receptor (Homo sapiens) (UniProt P04150); experiment: qHTS assay for small molecule agonists of glucocorticoid receptor signaling (AID 588532; active = well fitted curve in the direction sought with a large enough effect in the signal ratio, with a control signal flat; the % refers to the signal ratio;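 also: 100% = dexamethasone at 0.1 µM and 0% = DMSO only wells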); conditions: HeLa MMTV-bla, beta-lactamase ratio, agonist, 18 h; stronger effect = higher value; percent of dexamethasone control, DMSO zero
# How it was run: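 Agonist-mode qHTS: GRE-driven beta-lactamase in HeLa cells exposed 18 h to titrated compounds (up to 92 uM), then CCF4 ratio read after 2 h at RT; Hill-fitted EC50, efficacy relative to 0.1 uM dexamethasone.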
# [2] = qHTS assay for small molecule antagonists of peroxisome proliferator-activated receptor delta signaling (AID 588535); conditions: HEK293T PPARd-UAS-bla, beta-lactamase FRET ratio, 18 h; 460 nm channel;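 also: cells co-treated with a PPAR-delta agonist as stimulator during compound exposure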
# How it was run: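 Titrations were run on PPAR-delta-UAS-bla HEK293T cells in charcoal/dextran-stripped serum, incubated 18 h at 37 C. CCF4 fluorescence (460/530 nm) after 2 h RT; Hill equation yields IC50 and maximal response.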
# [3] = molecular target: Peroxisome proliferator-activated receptor gamma (Homo sapiens) (UniProt P37231); experiment: qHTS assay for small molecule antagonists of peroxisome proliferator-activated receptor gamma signaling (AID 588537; active = well fitted inhibition curve with a large enough effect in the signal ratio, with a control signal flat, not every such curve was filed as active; the % refers to the signal ratio;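 also: reporter cells co-stimulated with 50 nM rosiglitazone agonist during compound treatment; % of control where 0% means no effect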); conditions: HEK293 PPARg-UAS-bla, beta-lactamase ratio, antagonist mode; series mostly up to 76.8 µM
# How it was run: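 Antagonist-mode β-lactamase reporter screen run as a titration series. HEK293 PPARγ-UAS-bla cells are stimulated with rosiglitazone (50 nM final) for 16 h, then CCF4 is read at 460/530 nm. Data are scaled between DMSO and rosiglitazone and fitted to the Hill equation.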
# [4] = molecular target: Vitamin D3 receptor (Homo sapiens) (UniProt P11473); experiment: qHTS assay for small molecule antagonists of vitamin D receptor signaling (AID 588541; calls by dose curve;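 also: receptor activated by calcitriol during compound treatment; % is scaled to controls: 0 for no effect and ±100 for the full control effect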); conditions: HEK293T VDR-UAS-bla, beta-lactamase ratio, antagonist mode; series mostly up to 76.7 µM
# How it was run: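 Antagonist-mode beta-lactamase reporter assay: HEK293T VDR-UAS-bla cells were exposed to titrated compound alongside 1-alpha,25-dihydroxyvitamin D3 at 3 nM final for 16 h. Values were normalized to the 50 nM agonist control and DMSO basal, with IC50 and efficacy from Hill equation fits.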
# [5] = molecular target: Vitamin D3 receptor (Homo sapiens) (UniProt P11473); experiment: qHTS assay for small molecule agonists of vitamin D receptor signaling (AID 588543; calls by dose curve;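 also: 0% = DMSO basal and 100% = reference agonist control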); conditions: HEK293T VDR-UAS-bla, beta-lactamase ratio, 16 h; series mostly up to 76.8 µM
# How it was run: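 β-lactamase reporter, VDR-UAS-bla HEK293T, agonist mode. Cells plated 5 h at 37 °C, compound titration 16 h at 37 °C, CCF4 dye 2 h RT, ratio 460/530 nm. Hill fit → EC50, efficacy vs 50 nM 1α,25-(OH)2D3.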
# [6] = qHTS assay for small molecule agonists of retinoid X receptor alpha signaling (AID 588544; calls by dose curve;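 as to activation: 0% = DMSO basal wells and 100% = reference agonist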); conditions: HEK293T RXRa-UAS-bla, beta-lactamase reporter, 18 h; 530 nm emission
# [7] = molecular target: Retinoic acid receptor RXR-alpha (Homo sapiens) (UniProt P19793); experiment: as above; conditions: HEK293T RXRa-UAS-bla, beta-lactamase reporter, 18 h; series mostly up to 76.7 µM
# [8] = molecular target: Thyroid hormone receptor beta (Homo sapiens) (UniProt P10828); experiment: qHTS assay for small molecule agonists of thyroid hormone receptor beta signaling (AID 588545; calls by dose curve;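 also: 0% = DMSO only and 100% = 10 nM T3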); conditions: TR-UAS-bla GripTite HEK 293, beta-lactamase ratio, agonist mode, 18 h; series mostly up to 76.7 µM
# How it was run: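 Efficacy and EC50 values derive from Hill fits of qHTS titration data, normalized to 10 nM T3 and DMSO-only wells. HEK 293 reporter cells were stimulated for 18 hrs at 37 C, with beta-lactamase activity measured by CCF4 fluorescence.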
# [9] = qHTS assay for small molecule antagonists of retinoid X receptor alpha signaling (AID 588546; active = well fitted inhibition curve with a large enough effect in the signal ratio, with a control signal flat, not every such curve was filed as active; the % refers to the signal ratio; also: potency is read from the fitted curve at half-maximal effect;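 as to max response: cells stimulated with 9-cis-retinoic acid as agonist; % is scaled to controls: 0 for no effect and ±100 for the full control effect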); conditions: HEK293T RXRa-UAS-bla, beta-lactamase ratio, antagonist mode; measured here: W530 green channel, cytotoxicity proxy
# How it was run: (§1)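 Beta-lactamase reporter inhibition, read as CCF4 fluorescence ratio (ex 405, em 460/530 nm) after 2 h at RT. HEK293T UAS-bla cells, 2500/well, were stimulated with 9-cis-RA at 500 or 100 nM final alongside test compound for 18 h at 37 C.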
# [10] = molecular target: Retinoic acid receptor RXR-alpha (Homo sapiens) (UniProt P19793); experiment: as above; conditions: HEK293T RXRa-UAS-bla, beta-lactamase ratio, antagonist mode
# How it was run: as §1
# [11] = qHTS assay for small molecule activators of the p53 signaling pathway (AID 651743; active = well fitted activation curve with a large enough effect in the signal ratio, not every such curve was filed as active; the % refers to the signal ratio; also: potency is read from the fitted curve at half-maximal effect; as to activation: % of control where 0% means no effect); conditions: HCT-116 p53RE-bla, beta-lactamase FRET ratio, 16 h; activation: stronger effect = higher value
# How it was run: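 After 16 hours compound treatment at 37 C, HCT-116 cells stably expressing p53RE-driven beta-lactamase were loaded with LiveBLAzer B/G FRET substrate for 2 hours at room temperature. Fluorescence intensity served as the p53 activation read-out.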
# [12] = qHTS assay for environmental chemicals that activate the Aryl hydrocarbon Receptor (AhR) signaling pathway (AID 651777); conditions: 1A2-DRE human hepatoma cells, luciferase, 24 h; activation: stronger effect = higher value; also: % of control where 0% means no effect; nearly all actives have a fitted effect of over 15% in size
# How it was run: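 Human hepatoma 1A2-DRE cells, stably carrying a dioxin response element and CYP1A2 promoter driving luciferase, were exposed to compounds for 24 hr at 37 C and 5% CO2. Luciferase signal was then read after 30 min One-Glo at room temperature.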
# [13] = molecular target: Peroxisome proliferator-activated receptor alpha (Homo sapiens) (UniProt Q07869); experiment: qHTS assay for small molecule agonists of the peroxisome proliferator-activated receptor alpha (PPARalpha) signaling pathway (AID 651778); conditions: PathHunter PPARalpha complementation, chemiluminescence, 6 h; max response: stronger effect = higher value; also: % of control where 0% means no effect
# How it was run: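 Chemiluminescence from complemented enzyme reported PPARalpha activation in cells after 6 hr of compound treatment at 37 C. The detection reagent was incubated for 60 min at room temperature, and compounds were scored as agonists.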
# [14] = qHTS assay for small molecule agonists of the antioxidant response element (ARE) signaling pathway measured by Nrf2-dependant transcriptional activity (AID 720636; active = well fitted curve in the direction sought with a large enough effect in the repeat runs; an effect the other way counts as inactive or inconclusive; also: % of control where 0% means no effect); conditions: ARE-luc HepG2, Nrf2 luciferase reporter, 16 h; series mostly up to 92.4 µM
# How it was run: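 ARE-luc HepG2 cells carrying an Nrf2-responsive luciferase reporter were plated in medium with 1% dialyzed FBS, left 6 hr at 37 C to attach, then exposed to compound for 16 hr. Luciferase luminescence was read after ONE-Glo addition.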
# [15] = qHTS assay for small molecule agonists of the antioxidant response element (ARE) signaling pathway measured by Nrf2-dependant transcriptional activity - cell viability counter screen (AID 720653; active = well fitted curve in the direction sought with a large enough effect in the repeat runs; an effect the other way counts as inactive or inconclusive; also: % is scaled to controls: 0 for no effect and ±100 for the full control effect); conditions: ARE-bla HepG2 viability, CellTiter-Glo ATP luminescence, 16 h; max response: stronger effect = lower value
# How it was run: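 Cytotoxicity counter screen: intracellular ATP quantified by CellTiter-Glo luminescence in the same ARE-bla HepG2 plates, after 16 h compound exposure and a 2 h beta-lactamase substrate step.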
# [16] = qHTS assay for cell viability of HEK293 cells (AID 743288); conditions: ATP luminescence (CellTiter-Glo), 18 h; max response: stronger effect = lower value; also: % is scaled to controls: 0 for no effect and ±100 for the full control effect; nearly all actives have a fitted effect of over 50% in size
# How it was run: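 ATP luminescence (CellTiter-Glo) reports metabolically competent cell number after parental HEK293 cells, 2,000/well, were treated with DMSO-dissolved compounds for 18 h at 37 C; reagent incubation 30 min, room temperature.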
# [17] = qHTS assay for cell viability of the p53RE-bla HCT-116 cell line (AID 743292); conditions: p53RE-bla HCT-116 viability, ATP luminescence, 16 h; series mostly up to 95 µM; also: % is scaled to controls: 0 for no effect and ±100 for the full control effect; nearly all actives have a fitted effect of over 55% in size
# How it was run: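 CellSensor p53RE-bla HCT-116 cells, 4,000/well, preincubated 5 h at 37 C, then exposed to compounds in DMSO for 16 h at 37 C. Viability read as CellTiter-Glo luminescence (intracellular ATP) after 30 min at room temperature.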
# [18] = molecular target: Nuclear receptor subfamily 1 group I member 2 (Rattus norvegicus) (UniProt Q9R1A7); experiment: qHTS assay for small molecule activators of the rat pregnane X receptor (rPXR) signaling pathway (AID 651751; call rule not given here; also: 0% is about no effect); conditions: rPXR reporter cells, luciferase (One-Glo), 24 h
# [19] = qHTS assay for small molecule activators of the human pregnane X receptor (PXR) signaling pathway (AID 720659; call rule not given here; also: 0% is about no effect); conditions: DPX-2 HepG2 CYP3A4-luciferase, 24 h; series mostly up to 92.3 µM
# [20] = molecular target: Peroxisome proliferator-activated receptor gamma (Homo sapiens) (UniProt P37231); experiment: qHTS assay for small molecule agonists of peroxisome proliferator-activated receptor gamma signaling (AID 588536; active = well fitted curve in the direction sought with a large enough effect in the signal ratio, with a control signal flat, not every such curve was filed as active; the % refers to the signal ratio;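 also: 0% = DMSO basal wells and 100% = rosiglitazone at 2 µM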); conditions: HEK293 PPARg-UAS-bla, beta-lactamase ratio, 16 h, percent of rosiglitazone response, DMSO as zero; series mostly up to 76.7 µM
# How it was run: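 This is an agonist-mode beta-lactamase reporter assay in HEK293 PPAR-gamma-UAS-bla cells with 1% charcoal/dextran FBS. Compound titrations ran 16 h at 37 C before CCF4 detection. EC50 and efficacy are Hill fits scaled to 2 uM rosiglitazone (100%) and DMSO basal.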
# Nuclear receptor subfamily 1 group I member 2 (Rattus norvegicus), sequence (Q9R1A7 whole entry, looked up): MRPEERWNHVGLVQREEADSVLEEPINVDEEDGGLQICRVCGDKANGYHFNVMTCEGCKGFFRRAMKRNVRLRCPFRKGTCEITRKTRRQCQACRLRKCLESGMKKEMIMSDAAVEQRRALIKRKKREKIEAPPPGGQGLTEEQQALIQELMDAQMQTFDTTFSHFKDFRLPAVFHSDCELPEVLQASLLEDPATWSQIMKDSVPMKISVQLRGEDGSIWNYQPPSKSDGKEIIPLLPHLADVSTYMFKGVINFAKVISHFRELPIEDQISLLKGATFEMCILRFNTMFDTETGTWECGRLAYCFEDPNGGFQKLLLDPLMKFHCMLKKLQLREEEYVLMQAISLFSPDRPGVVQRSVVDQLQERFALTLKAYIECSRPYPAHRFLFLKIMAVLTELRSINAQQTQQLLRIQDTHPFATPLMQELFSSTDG
# Thyroid hormone receptor beta (Homo sapiens), sequence (P10828 whole entry, looked up): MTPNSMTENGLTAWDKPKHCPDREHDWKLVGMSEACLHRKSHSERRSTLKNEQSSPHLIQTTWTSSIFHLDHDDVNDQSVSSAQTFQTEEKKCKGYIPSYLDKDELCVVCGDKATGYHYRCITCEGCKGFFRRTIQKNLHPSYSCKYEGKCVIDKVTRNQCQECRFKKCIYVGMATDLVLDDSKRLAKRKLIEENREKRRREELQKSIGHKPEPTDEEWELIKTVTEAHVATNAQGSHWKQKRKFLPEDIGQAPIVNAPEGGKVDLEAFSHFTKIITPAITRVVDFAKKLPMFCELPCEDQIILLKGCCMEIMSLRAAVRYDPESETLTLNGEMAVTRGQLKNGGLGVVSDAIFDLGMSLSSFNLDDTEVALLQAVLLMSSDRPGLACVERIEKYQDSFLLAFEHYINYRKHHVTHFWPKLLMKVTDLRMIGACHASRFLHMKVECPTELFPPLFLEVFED
# Glucocorticoid receptor (Homo sapiens), sequence (P04150 whole entry, looked up): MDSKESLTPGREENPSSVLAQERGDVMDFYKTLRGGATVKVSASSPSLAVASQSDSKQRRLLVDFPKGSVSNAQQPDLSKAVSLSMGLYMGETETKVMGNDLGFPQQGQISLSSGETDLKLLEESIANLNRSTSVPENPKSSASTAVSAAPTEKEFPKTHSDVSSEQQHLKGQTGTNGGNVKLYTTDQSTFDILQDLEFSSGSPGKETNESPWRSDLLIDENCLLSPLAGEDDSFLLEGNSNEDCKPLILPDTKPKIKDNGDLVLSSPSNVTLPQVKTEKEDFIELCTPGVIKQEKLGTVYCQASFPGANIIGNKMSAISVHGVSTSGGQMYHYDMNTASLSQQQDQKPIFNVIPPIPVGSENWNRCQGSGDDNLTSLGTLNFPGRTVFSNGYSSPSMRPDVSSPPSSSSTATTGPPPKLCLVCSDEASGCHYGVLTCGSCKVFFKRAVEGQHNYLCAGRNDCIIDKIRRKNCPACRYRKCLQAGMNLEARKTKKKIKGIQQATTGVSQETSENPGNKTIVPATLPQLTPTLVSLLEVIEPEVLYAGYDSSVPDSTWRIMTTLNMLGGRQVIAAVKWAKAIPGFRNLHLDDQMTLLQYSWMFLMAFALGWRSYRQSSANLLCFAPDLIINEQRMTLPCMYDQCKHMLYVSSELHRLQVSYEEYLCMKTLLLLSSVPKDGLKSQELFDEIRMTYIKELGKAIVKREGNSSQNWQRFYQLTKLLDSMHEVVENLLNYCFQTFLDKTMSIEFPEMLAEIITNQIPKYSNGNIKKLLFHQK
# Peroxisome proliferator-activated receptor alpha (Homo sapiens), sequence (Q07869 whole entry, looked up): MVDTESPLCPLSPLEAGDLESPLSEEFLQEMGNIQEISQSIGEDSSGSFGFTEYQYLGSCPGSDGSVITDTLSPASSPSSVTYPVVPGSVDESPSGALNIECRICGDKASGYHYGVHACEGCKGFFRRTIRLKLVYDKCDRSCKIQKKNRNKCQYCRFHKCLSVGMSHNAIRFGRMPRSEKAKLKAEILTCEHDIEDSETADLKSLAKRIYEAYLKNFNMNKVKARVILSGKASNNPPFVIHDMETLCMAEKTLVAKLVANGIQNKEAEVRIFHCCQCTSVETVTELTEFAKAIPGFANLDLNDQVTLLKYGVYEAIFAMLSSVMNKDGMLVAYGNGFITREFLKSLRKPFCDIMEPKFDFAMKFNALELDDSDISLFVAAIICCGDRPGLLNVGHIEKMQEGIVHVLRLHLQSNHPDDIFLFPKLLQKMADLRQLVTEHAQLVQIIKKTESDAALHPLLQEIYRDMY
# Peroxisome proliferator-activated receptor gamma (Homo sapiens), sequence (P37231 whole entry, looked up): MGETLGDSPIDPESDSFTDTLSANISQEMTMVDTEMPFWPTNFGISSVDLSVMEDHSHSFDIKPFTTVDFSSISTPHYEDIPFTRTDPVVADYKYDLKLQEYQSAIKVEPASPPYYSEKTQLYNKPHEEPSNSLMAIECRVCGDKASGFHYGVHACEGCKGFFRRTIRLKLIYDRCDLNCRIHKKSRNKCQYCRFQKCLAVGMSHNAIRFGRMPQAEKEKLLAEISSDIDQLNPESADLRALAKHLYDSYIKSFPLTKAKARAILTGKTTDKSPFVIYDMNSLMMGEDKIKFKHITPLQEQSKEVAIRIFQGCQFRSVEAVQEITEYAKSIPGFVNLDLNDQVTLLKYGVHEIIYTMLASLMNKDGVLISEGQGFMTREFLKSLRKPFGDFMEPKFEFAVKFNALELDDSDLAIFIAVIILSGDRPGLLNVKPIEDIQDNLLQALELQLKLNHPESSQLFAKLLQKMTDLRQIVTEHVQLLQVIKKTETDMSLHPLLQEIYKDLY
# Retinoic acid receptor RXR-alpha (Homo sapiens), sequence (P19793 whole entry, looked up): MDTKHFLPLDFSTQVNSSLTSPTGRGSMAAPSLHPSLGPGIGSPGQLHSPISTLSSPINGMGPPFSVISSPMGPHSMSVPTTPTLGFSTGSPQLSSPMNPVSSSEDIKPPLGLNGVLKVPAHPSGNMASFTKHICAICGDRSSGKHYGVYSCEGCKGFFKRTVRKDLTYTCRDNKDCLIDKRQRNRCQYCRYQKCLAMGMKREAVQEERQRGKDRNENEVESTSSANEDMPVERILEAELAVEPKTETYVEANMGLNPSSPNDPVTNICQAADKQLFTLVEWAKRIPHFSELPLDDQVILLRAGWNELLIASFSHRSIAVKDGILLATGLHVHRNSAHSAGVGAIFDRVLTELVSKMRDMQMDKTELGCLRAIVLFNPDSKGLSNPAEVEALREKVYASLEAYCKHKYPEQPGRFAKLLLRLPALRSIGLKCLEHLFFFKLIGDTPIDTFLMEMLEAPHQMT
# Vitamin D3 receptor (Homo sapiens), sequence (P11473 whole entry, looked up): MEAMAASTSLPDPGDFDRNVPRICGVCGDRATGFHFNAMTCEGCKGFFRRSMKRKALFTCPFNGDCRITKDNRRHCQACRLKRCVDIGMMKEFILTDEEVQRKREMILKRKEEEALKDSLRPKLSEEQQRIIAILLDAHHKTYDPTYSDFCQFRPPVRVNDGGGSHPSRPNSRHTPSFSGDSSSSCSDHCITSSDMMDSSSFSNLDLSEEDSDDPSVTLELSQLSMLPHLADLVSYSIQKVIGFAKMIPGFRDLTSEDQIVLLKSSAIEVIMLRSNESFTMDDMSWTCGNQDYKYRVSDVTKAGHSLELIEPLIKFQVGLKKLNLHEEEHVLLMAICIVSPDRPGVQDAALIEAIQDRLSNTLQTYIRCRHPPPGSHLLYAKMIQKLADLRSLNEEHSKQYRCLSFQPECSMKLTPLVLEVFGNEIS
smiles,measurement,setting,value
O=C=NC1CCC(CC2CCC(N=C=O)CC2)CC1 (stereo unspecified),activation,[1],-3.36% (inactive)
same,max response,[2],20.7%
same,Potency,[3],inactive
same,Potency,[4],inactive
same,outcome,[5],inactive
same,max response,[6],-11%
same,Potency,[7],inactive
same,Potency,[8],inactive
same,max response,[9],-7.15%
same,max response,[10],-13.6% (inactive)
same,activation,[11],-0.886% (inactive)
same,activation,[12],0.629% (inactive)
same,max response,[13],-2.73% (inactive)
same,Potency,[14],inactive
same,max response,[15],-1.04% (inactive)
same,max response,[16],-9.19% (inactive)
same,Potency,[17],inactive
same,max response,[18],-1.91% (inactive)
same,outcome,[19],inactive
CCOCCOCCOCC,activation,[1],-5.25% (inactive)
same,max response,[2],12.8%
same,outcome,[20],inactive
same,Potency,[3],inactive
same,Potency,[4],inactive
same,outcome,[5],inactive
same,max response,[6],-3.22%
same,Potency,[7],inactive
same,Potency,[8],inactive
same,max response,[9],-7.04%
same,activation,[12],0.117% (inactive)
same,max response,[13],-2.34% (inactive)
same,Potency,[14],inactive
same,max response,[15],-4.14% (inactive)
same,max response,[16],-13.3% (inactive)
same,Potency,[17],inactive
same,max response,[18],1.72% (inactive)
same,outcome,[19],inactive
O=[N+]([O-])c1ccc(O)cc1C(F)(F)F,activation,[1],-7.74% (inactive)
same,max response,[2],-4.35%
same,Potency,[3],inactive
same,outcome,[5],inactive
same,Potency,[8],inactive
same,max response,[9],6.72%
same,Potency,[10],7.94 µM (active)
same,Potency,[11],31.6 µM (active)
same,activation,[12],14.2% (inactive)
same,max response,[13],-8.59% (inactive)
same,Potency,[14],inactive
same,Potency,[17],inactive
same,outcome,[19],inactive
CC(C)(N=C=O)c1cccc(C(C)(C)N=C=O)c1,activation,[1],9.9% (inactive)
same,max response,[2],9.94%
same,outcome,[20],inactive
same,Potency,[3],inactive
same,Potency,[4],inactive
same,outcome,[5],inactive
same,max response,[6],8.92%
same,Potency,[7],inactive
same,Potency,[8],inactive
same,max response,[9],-4.03%
same,max response,[10],-29.1% (inactive)
same,activation,[12],0.551% (inactive)
same,max response,[13],-1.39% (inactive)
same,Potency,[14],inactive
same,max response,[15],-5.26% (inactive)
same,max response,[16],-12% (inactive)
same,Potency,[17],inactive
same,max response,[18],4.49% (inactive)
CC(C)CCCCOC(=O)c1ccccc1C(=O)OCCCCC(C)C,activation,[1],-8.95% (inactive)
same,max response,[2],-26.8%
same,outcome,[20],inactive
same,Potency,[3],inactive
same,max response,[6],6.42%
same,Potency,[7],inactive
same,Potency,[8],inactive
same,max response,[9],-6.23%
same,max response,[10],-8.08% (inactive)
same,activation,[11],-3.26% (inactive)
same,activation,[12],0.811% (inactive)
same,max response,[13],2.93% (inactive)
same,Potency,[14],inactive
same,max response,[15],-11% (inactive)
same,max response,[16],-17.5% (inactive)
same,Potency,[17],inactive
same,max response,[18],13.4% (inactive)
CC(COc1ccc(C(C)(C)C)cc1)OS(=O)OCCCl (stereo unspecified),max response,[2],82.6%
same,outcome,[5],inactive
same,Potency,[8],inactive
same,activation,[11],8.46% (inactive)
same,activation,[12],12.5% (inactive)
same,max response,[13],-2.96% (inactive)
same,max response,[15],-25.1% (inactive)
same,max response,[16],-26.1% (inactive)
same,Potency,[17],inactive
same,max response,[18],-11.7% (inactive)
C=CCOc1nc(OCC=C)nc(OCC=C)n1,activation,[1],-1.63% (inactive)
same,max response,[2],15.5%
same,outcome,[20],inactive
same,outcome,[5],inactive
same,max response,[6],-0.634%
same,Potency,[7],inactive
same,Potency,[8],inactive
same,max response,[9],-8.71%
same,activation,[11],-3.44% (inactive)
same,activation,[12],5.16% (inactive)
same,max response,[13],-2.18% (inactive)
same,Potency,[14],inactive
same,max response,[15],1.36% (inactive)
same,max response,[16],-0.661% (inactive)
same,Potency,[17],inactive
same,max response,[18],-0.162% (inactive)
